High-throughput results (PubChem BioAssay)
NR3A LBD binder = modulates the human NR3A ligand-binding domain; NR3A LBD differential scanning fluorimetry, Tm shift; 0% = protein alone, 100% = glycine-bound protein; actives 2.5% (n = 340,000); Tm shift relative to glycine control, % at 25 µM;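 active = melting temperature shift of at least 10% of the positive control shift, at one fixed dose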
ADAM10 inh = ADAM10 inhibition, QFRET primary screen; O14672; recombinant ADAM10, EDANS/DABCYL FRET peptide cleavage, 3 h; inhibition, % at 7 µM; actives 0.62% (n = 370,000); AID 720582;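 active = inhibition above a per-campaign cutoff equal to the mean of compounds falling between control-based bounds plus 3 SD, cut at about 20% in these data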;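 note: 0% = DMSO wells while the 100% control is not disclosed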
ADAM17 inh = inhibits human ADAM17 | actives 0.83% (n = 370,000) | AID 720648 | inhibition, % at 6.95 µM | P78536 | recombinant ADAM17, EDANS/DABCYL FRET peptide cleavage;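 active = inhibition above the mean of compounds lying between control limits plus 3 SD, set per campaign, cut at about 8.5% in these data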;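 note: 0% = DMSO-only wells as the low control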
KLK7 zymogen act = activates the human kallikrein-7 zymogen | activation, % at 7 µM | purified proKLK7, EDANS-DABCYL substrate fluorescence; 100% is mature enzyme control, 0% vehicle | actives 0.9% (n = 370,000) | P49862;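 active = activation above the mean of all tested compounds plus 3 SD, computed per campaign excluding outliers beyond control limits, cut at about 13% in these data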
Target sequence (P49862 whole entry, looked up): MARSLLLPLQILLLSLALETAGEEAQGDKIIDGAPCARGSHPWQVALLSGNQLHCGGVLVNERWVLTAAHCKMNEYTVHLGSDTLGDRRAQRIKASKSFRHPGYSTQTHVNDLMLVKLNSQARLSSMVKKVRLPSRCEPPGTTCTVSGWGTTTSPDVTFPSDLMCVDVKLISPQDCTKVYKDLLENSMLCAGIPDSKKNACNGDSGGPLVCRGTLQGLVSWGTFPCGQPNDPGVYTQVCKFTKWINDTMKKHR
FAS TE block = blocks the thioesterase domain of human fatty acid synthase; P49327; recombinant FAS-TE, OMFH fluorogenic substrate, fluorescence endpoint; inhibition, % at 15 µM; actives 0.67% (n = 360,000);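 active = compounds whose normalised, plate-corrected inhibition of enzyme fluorescence in the single-dose primary screen is 50% or more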;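 note: 0% = DMSO with enzyme and 100% = substrate without enzyme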
* hit, by the source's call; i = inactive; . = no result given. Most compounds without a hit are left out; they make up all but 4.6% or so of the library.

SMILES | NR3A LBD binder | ADAM10 inh | ADAM17 inh | KLK7 zymogen act | FAS TE block
COC(=O)c1cc2c(c3c4ccccc4n(S(=O)(=O)c4ccc(C)cc4)c13)C(=O)N(C)C2 | . | -5 | -1 | 0 | .
O=C(N/N=C/c1ccc2c(c1)OCO2)c1sc2cccc(Cl)c2c1Cl | 24* | 7 | 0 | 0 | 3
Cc1ccc(S(=O)(=O)N(C)[C@H]2C[C@H]3c4cc(-c5ccc6c(c5)OCO6)ccc4CCN3C[C@H]2[C@H](C)O)cc1 | . | -11 | -5 | 0 | .
CCCc1nc2c(=O)n(C)c(=O)[nH]c2n1CCC | 14* | -4 | -2 | 0 | -10
CC1CCCCC12NC(=O)N(CC(=O)Nc1ccc(Cl)c(S(=O)(=O)N3CCOCC3)c1)C2=O (centres undefined) | 1 | 2 | -2 | 0 | 2
O=C(N/N=C/c1cc2c(cc1Cl)OCO2)c1cc(-c2ccccc2)n[nH]1 | 32* | 0 | -1 | 0 | 2
CC(C)CN1C(=O)[C@@]2(CC(=O)N(C)C2c2ccccc2)c2cc(-n3cc(-c4ccccc4)nn3)ccc21 (some centres undefined) | . | 5 | 2 | 0 | .
COc1ccc(NC(=O)c2cccc(F)c2)cc1Cl | 10* | 1 | -1 | 0 | 2
Cc1ccc(CNC(=O)C(=O)NCC2CCCO2)cc1 (centres undefined) | 16* | 11 | -1 | 0 | -11
CSc1cccc(NC(=O)CCCOc2ccc(Cl)cc2Cl)c1 | 20* | -5 | -2 | 0 | 29
C/C(=N/NS(=O)(=O)c1cc(C)ccc1C)c1c[nH]c2ccccc12 | 29* | -12 | -2 | -1 | 5
C/C(=N\NC(=O)Cc1cccs1)c1ccco1 | . | -1 | 1 | 0 | .
O=C(NC(C(=O)N1CCCC1C(=O)NC1CCCC1)c1ccccc1)c1cccs1 (centres undefined) | . | -4 | -6 | 0 | .
Cc1cc2n(n1)C(c1c[nH]c3ccccc13)Nc1ccccc1-2 (centres undefined) | 32* | . | . | . | -3
O=C(CSc1nnc(SCc2ccc(Cl)cc2)s1)N/N=C/c1c[nH]c2ccccc12 | 24* | 2 | 2 | 1 | 4
O=C(OCC(=O)C12CC3CC(CC(C3)C1)C2)c1ccc(O)cc1O | 29* | 6 | 3 | 0 | 18
COc1ccc(CN2C[C@@]3(O)CC[C@@H](O)[C@@H](OC)[C@@H]3[C@@]2(C)[C@H](O)CC=C(C)C)cc1 | . | -1 | -2 | 0 | .
N#Cc1c(CSCC(=O)O)cc(=O)n2c1[nH]c1ccccc12 | -2 | -57 | -19 | 1 | -3
Cc1ccc(OCc2nnc(SCC(=O)Nc3ccc(S(N)(=O)=O)cc3)n2-c2ccc(Cl)cc2)cc1 | . | 1 | -1 | 0 | .
Cc1csc(Nc2ccc(Cl)cc2)n1 | 5 | 1 | 2 | 0 | 7
COC(=O)[C@]12C[C@H](CC(=O)NCC3CCCCC3)C(=O)N(Cc3ccccc3)C1=C[C@H](C1CCCC1)O[C@@H]2C | . | 7 | 4 | 0 | .
C/C(CC(=O)Nc1ccc(Cl)c(C(F)(F)F)c1)=N\NC(=O)c1cccc(O)c1 | -3 | -1 | -1 | -1 | -2
CC1=NN(c2ccc(Cl)cc2)C(=O)C1C(c1cccc(O)c1)c1c(C)[nH]n(-c2ccc(Cl)cc2)c1=O (centres undefined) | 15* | . | . | . | 33
COc1ccc(/C=N/NC(=O)c2ccc3nc[nH]c3c2)c(OC)c1 | -10 | -14 | -6 | 0 | -9
Cc1cccc(C2=NN(c3ccc(Br)cc3)[C@@H](C(=O)N3CCOC3=O)[C@@H]2c2ccc(F)cc2)c1 | 5 | i | -208 | -218 | 74*
SMILES | NR3A LBD binder | ADAM10 inh | ADAM17 inh | KLK7 zymogen act | FAS TE block
CNc1ccc(/C=C/C(=O)c2ccc(C)cc2)cc1[N+](=O)[O-] | 21* | 7 | -2 | 0 | 4
O=C(/C=C/c1ccc(O)c([N+](=O)[O-])c1)c1ccc2ccccc2c1 | -1 | 12 | -1 | 0 | -2
CCCC(=O)Nc1nc(-c2ccc3c(c2)CCN3S(C)(=O)=O)cs1 | -3 | 0 | -5 | 0 | 47
C=CCOc1ccc(/C=C/C(=O)OCC(=O)NCCCc2ccccc2)cc1 | 15* | -5 | -2 | 0 | 8
COc1ccc(N2C(=O)CC2(/C=C/c2ccccc2OC)C(=O)NC2CCCC2)cc1 (centres undefined) | -2 | 4 | 1 | 0 | 17
O=C(CSc1nnc(-c2cccnc2)n1-c1ccccc1)c1ccccc1Cl | . | -1 | -1 | 1 | .
COc1ccc(Cn2ccc3ccc(-c4ccc5ccn(Cc6ccc(F)cc6)c5c4)cc32)cc1 | . | -79 | -27 | -2 | .
CCOc1ccc(NC2=C(Cl)C(=O)N(C3CCCCC3)C2=O)cc1 | 17* | 0 | 3 | 0 | -5
Clc1ccc2[nH]c3c(c2c1)CCc1cn[nH]c1-3 | 18* | -20 | -7 | 0 | -36
COc1cc(OC)cc(C(=O)Nc2ccc(-c3nc4ccccc4o3)cc2)c1 | 20* | -42 | -10 | -161 | 20
O=C(NCc1ccc2c(c1)OCO2)C1CC(=O)N(CCc2ccc(Cl)cc2)C1 (centres undefined) | 12* | 4 | -3 | 0 | -4
COc1ccccc1-c1noc(CCC(=O)Nc2cccc(C)c2)n1 | 14* | 4 | -2 | 0 | -3
O=C(N/N=C/c1cc2c(cc1Cl)OCO2)c1ccncc1 | 3 | -2 | 3 | 1 | -9
O=C(NCCCN1CCCC1)C1CCN(C(=O)c2cc3sccc3n2Cc2ccc(F)cc2)CC1 | 11* | 10 | 0 | 0 | -9
O=C(NC(Cc1ccccc1)C(=O)O)/C(=C/c1ccccc1)NC(=O)c1ccccc1 (centres undefined) | 14* | -3 | -2 | 0 | -7
O=C(COc1cc(Cl)c(Cl)cc1Cl)NC(=O)Nc1ccc2c(c1)OCCO2 | 19* | -1 | -3 | -1 | -2
O=C(CSc1nc(Nc2ccccc2)nc(N2CCOCC2)n1)Nc1ccc([N+](=O)[O-])cc1 | 15* | 5 | -4 | 0 | 43
CN1Cc2nnn(Cc3ccccc3)c2-c2cc(N3CCCC3)ccc2S1(=O)=O | . | -177 | -54 | -4 | .
COc1ccc(S[C@]2(C(=O)NC3CC3)CC(=O)N[C@@H]2c2ccc(OC)cc2)cc1 | . | -10 | -3 | 1 | .
COc1ccc(C(=O)N/N=C/c2ccc(OC)c(COc3ccc(F)cc3F)c2)cc1 | 15* | 0 | 4 | -4 | 16
COc1cc(Nc2cc(C)n(-c3cc(OC)cc(OC)c3)c(=O)c2)cc(OC)c1 | . | -11 | -4 | 0 | .
Cc1ccc(-c2c(C(=O)NCc3ccc(F)cc3)oc(=O)c3ccccc23)cc1 | 14* | 12 | 1 | 0 | 30
COc1cc(-c2nc(-c3ccc(NC(=O)c4ccc(Br)o4)cc3)no2)cc(OC)c1OC | 21* | -7 | -4 | 0 | 24
CCN(Cc1cccs1)c1ncnc2ccc(-c3ccc4c(c3)OCO4)cc12 | . | -100 | -32 | . | .
Cn1cc([N+](=O)[O-])c(C(=O)N/N=C\c2c[nH]c3ccccc23)n1 | -3 | -3 | -1 | 0 | 8
O=C1CC(c2ccc3c(c2)OCO3)N=C2N(Cc3ccc4c(c3)OCO4)C/C(=C/c3ccccc3)N12 (centres undefined) | . | 5 | 4 | . | .
Cc1ccc(-c2cc(C(=O)N/N=C/C(Br)=C/c3ccccc3)n[nH]2)o1 | 29* | 10 | 4 | 0 | 6
COc1ccc(C(C2C(=O)CC(C)(C)CC2=O)C2C(=O)CC(C)(C)CC2=O)cc1COCC(F)(F)F | 13* | -4 | -4 | 0 | -7
